Results on 7 compounds are retold here after the supplement of paper PMC11628255, “Interference of metal ions on the bioluminescent signal of firefly, Renilla, and NanoLuc luciferases in high-throughput screening assays” (Frontiers in Chemistry, 2024).

± gives the standard deviation of the averaged measurements.

For the test, the system named is NanoLuc luciferase (NLuc). Nature of the test: residual bioluminescent signal relative to negative (DMSO) control; higher = less interference (more residual luciferase signal). The protocol: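 Purified luciferase (FLuc 10 nM + 10 uM D-luciferin; NLuc 10 pM + 10 uM furimazine; RLuc 50 pM + 2 uM coelenterazine) in 384-well plates; metal salt pre-incubated with enzyme 10 min at RT, substrate added and luminescence read after 10 min. Signal normalised to plate DMSO negative control (% N_VALUE = x/mean neg *100); triplicate wells at 0.01, 1 and 5 mM salt.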

Setting [1] is: metal salt concentration 0.01 mM, HEPES conditions (100 mM HEPES, 0.1% BSA, pH 7.5).
[2] abbreviates: metal salt concentration 0.01 mM, screening conditions (PBS, 0.1% BSA, pH 7.4).
[3] abbreviates: metal salt concentration 1 mM, HEPES conditions (100 mM HEPES, 0.1% BSA, pH 7.5).
Where [4] appears, read: metal salt concentration 1 mM, screening conditions (PBS, 0.1% BSA, pH 7.4).
The mark [5] stands for this setting: metal salt concentration 5 mM, HEPES conditions (100 mM HEPES, 0.1% BSA, pH 7.5).
[6] abbreviates: metal salt concentration 5 mM, screening conditions (PBS, 0.1% BSA, pH 7.4).

Consider `O=[N+]([O-])[O-].O=[N+]([O-])[O-].[Zn+2]` [zinc nitrate], for which the residual bioluminescent signal under setting [1] amounted to 93.6 ± 0.95%; the residual bioluminescent signal under setting [2] amounted to 93 ± 6.4%; the residual bioluminescent signal under setting [3] is 30.5 ± 4.9%; the residual bioluminescent signal under setting [4] stood at 32.8 ± 4.5%; the residual bioluminescent signal under setting [5] was 16.1 ± 1.8%; the residual bioluminescent signal under setting [6] was 9.03 ± 2.6%.
Take `[Cl][Sn][Cl]` [tin(II) chloride]: the residual bioluminescent signal turned out to be 95.8 ± 2.9% under setting [1]; 97 ± 5.1% under setting [2]; 90.1 ± 5% under setting [3]; 84.2 ± 6.6% under setting [4]; 87.3 ± 5% under setting [5]; 0.413 ± 0.39% under setting [6].
As to `O=[N+]([O-])[O-].[K+]` [potassium nitrate], the residual bioluminescent signal reads like this: under setting [1], 95.2 ± 2.4%; under setting [2], 104 ± 1.6%; under setting [3], 90.9 ± 1.1%; under setting [4], 94.9 ± 3.4%; under setting [5], 101 ± 2%; under setting [6], 101 ± 4.7%.
For the compound `O=[N+]([O-])[O-].O=[N+]([O-])[O-].O=[N+]([O-])[O-].[Al+3]` [aluminium nitrate], the residual bioluminescent signal reads like this: under setting [1], 95.9 ± 2.5%; under setting [2], 100 ± 2.5%; under setting [3], 68.7 ± 3.2%; under setting [4], 89.9 ± 5.7%; under setting [5], 107 ± 1.8%; under setting [6], 103 ± 4.9%.
On to `O=[N+]([O-])[O-].O=[N+]([O-])[O-].[Pb+2]` [lead(II) nitrate], for which the residual bioluminescent signal by setting is: under setting [1], 94 ± 3.2%; under setting [2], 93.8 ± 2.2%; under setting [3], 26.7 ± 2.9%; under setting [4], 88.2 ± 4.3%; under setting [5], 7.56 ± 0.53%; under setting [6], 44.2 ± 9%.
With `O=[N+]([O-])[O-].O=[N+]([O-])[O-].O=[N+]([O-])[O-].[Ga+3]` [gallium(III) nitrate], the residual bioluminescent signal worked out at 96.1 ± 2.9% under setting [1]; 99.5 ± 2.3% under setting [2]; 70.9 ± 6.9% under setting [3]; 83 ± 7.1% under setting [4]; 8.8 ± 1.5% under setting [5]; 0.649 ± 0.57% under setting [6].
For the compound `O=[N+]([O-])[O-].[Li+]` [lithium nitrate], the residual bioluminescent signal under setting [1] was 93.22 ± 0.49%; the residual bioluminescent signal under setting [2] came to 96.7 ± 1%; the residual bioluminescent signal under setting [3] was 97 ± 3.4%; the residual bioluminescent signal under setting [4] amounted to 95.4 ± 4.8%; the residual bioluminescent signal under setting [5] was 102 ± 3.7%; the residual bioluminescent signal under setting [6] came out at 97.1 ± 3.3%.
